18 compounds from the supplement of paper PMC13380429 can be followed below.

Values without a mark were called inactive.

The assay relates to Vero E6 infected with SARS-CoV-2. Description: inhibition of SARS-CoV-2 cytopathic effect; higher = more antiviral protection, active = above 15. The conditions noted are these: 48 h. (In general: Protection from cytopathic effect is a common read-out in antiviral testing.)

With `CCCC(C)(COC(N)=O)COC(=O)NC(C)C` (stereo not given), the “inhibition of SARS-CoV-2 cytopathic effect” value (“inhibition” for short) is 1.17% (1 nM); 2.25% (8.33 nM); 2.38% (100 nM); 4.43% (833.33 nM); 0.83% (10000 nM).
The like results for `C/C(O)=C(\C#N)C(=O)Nc1ccc(C(F)(F)F)cc1` [teriflunomide] were, in that order, 3.27%, 1.99%, 1.22%, -3.04% and 1.1%.
The like results for `Cc1nc(NC(=O)N2CCC[C@H]2C(N)=O)sc1-c1ccnc(C(C)(C)C(F)(F)F)c1` [alpelisib] were, in that order, 2.4%, 0.48%, 0.01%, -1.87% and 0.02%.
The like results for `CNCCCOc1cc(F)c(-c2c(Cl)nc3ncnn3c2N[C@@H](C)C(F)(F)F)c(F)c1` [cevipabulin] were, in that order, 1.36%, 1.13%, 2.89%, 6.1% and -0.76%.
`COc1ccccc1OCCNCC(O)COc1cccc2[nH]c3ccccc3c12` (stereo not given) [carvedilol]: the “inhibition” value was 2.73% (1 nM); 3.88% (8.33 nM); 0.32% (100 nM); -1.02% (833.33 nM); -1.85% (10000 nM).
For `C[C@]12CCC(=O)C=C1CC[C@@H]1[C@@H]2[C@@H](O)C[C@@]2(C)[C@H]1CC[C@]2(O)C(=O)CO` [hydrocortisone], in that order: -3.82%, -3.12%, -3.55%, -4.8% and -3.51%.
For the compound `CC(O)Cn1cnc2c1c(=O)n(C)c(=O)n2C` (stereo not given) [Proxyphylline], the “inhibition” value (1 nM) is -1.14%; the “inhibition” value (8.33 nM) was -0.86%; the “inhibition” value (100 nM) is -0.81%; the “inhibition” value (833.33 nM) was -0.51%; the “inhibition” value (10000 nM) was 0.19%.
The like results for `O=C(CN1C2=NCCN2c2ccccc21)c1ccc(-c2ccccc2)cc1` were, in that order, -0.77%, 3.75%, 1.71%, -0.84% and 14.8%.
The like results for `CCC1(c2ccccc2)C(=O)N(COC)C(=O)N(COC)C1=O` [eterobarb] were, in that order, -0.71%, 0.82%, -1.29%, -0.57% and 0.84%.
For `Cc1cc(NC(=O)NCCN2CCC(O)(Cc3ccccc3)CC2)c2ccccc2n1` [palosuran], in that order: -0.45%, 0.24%, 0.95%, 2.2% and 1.86%.
With `CC(C)(O)c1ccccc1CC[C@@H](SCC1(CC(=O)O)CC1)c1cccc(/C=C/c2ccc3ccc(Cl)cc3n2)c1` [montelukast], the “inhibition” value was 0.18% (1 nM); 0.4% (8.33 nM); -0.23% (100 nM); -0.66% (833.33 nM); -4.23% (10000 nM).
For `CC(C)(Oc1ccc(Cl)cc1)C(=O)N1CSCC1C(=O)O` (stereo not given) [timofibrate], in that order: 1.85%, 4.22%, 2.73%, -9.25% and 3.42%.
With `Cc1[nH]cnc1-c1ccc(Cl)cc1` [lofemizole], the “inhibition” value was -0.61% (1 nM); -0.4% (8.33 nM); 150% (active) (100 nM); 0.04% (833.33 nM); -0.36% (10000 nM).
For `C[N+]1([O-])[C@@H]2CC[C@H]1C[C@@H](OC(=O)C(CO)c1ccccc1)C2` (stereo not given in full) [atropine-oxide], in that order: -2.53%, -2.05%, -1.67%, -2.02% and -1.76%.
For `COC(=O)[C@H]1[C@H]2C[C@@H]3c4[nH]c5cc(OC)ccc5c4CCN3C[C@H]2C[C@@H](OC(=O)c2cc(OC)c(OC)c(OC)c2)[C@@H]1OC` [reserpine], in that order: 1.33%, 3.05%, 0.71%, 3.56% and 7.95%.
In the case of `C[C@H](CCC(=O)NCCS(=O)(=O)O)[C@H]1CC[C@H]2[C@@H]3[C@@H](O)C[C@@H]4C[C@H](O)CC[C@]4(C)[C@H]3CC[C@]12C` [ursodeoxycholyltaurine], the “inhibition” value is -1.76% (1 nM); 3.52% (8.33 nM); 1.07% (100 nM); -3.74% (833.33 nM); -4.25% (10000 nM).
For `OC(CCN1CCCCC1)(c1ccccc1)C1CC2C=CC1C2` (stereo not given) [biperiden], in that order: 0.1%, -0.07%, 0.23%, -2.88% and -2%.
For `O=C(/C=C/c1cccc(S(=O)(=O)Nc2ccccc2)c1)NO` [belinostat], in that order: -1.11%, 0.41%, -1.26%, -13.7% and -27.1%.
